Inconclusive results are not listed. A number with no mark means an inactive call. Calls of active or inactive are those of the source. Calls come from the whole dose curve.
Each compound was assayed against Acetylcholinesterase (Homo sapiens) (UniProt P22303) (assay: Acetylcholinesterase (AChE) small molecule antagonists: fluorescence cell-based qHTS assay (AID 1347398; note: nearly all actives have a fitted effect of over 50% in size)). Settings: SH-SY5Y cells; Potency: AChE activity; series mostly up to 115 µM; activity change, negative = inhibition: at the top concentration.
Chain of Acetylcholinesterase (Homo sapiens) (P22303 whole entry, looked up): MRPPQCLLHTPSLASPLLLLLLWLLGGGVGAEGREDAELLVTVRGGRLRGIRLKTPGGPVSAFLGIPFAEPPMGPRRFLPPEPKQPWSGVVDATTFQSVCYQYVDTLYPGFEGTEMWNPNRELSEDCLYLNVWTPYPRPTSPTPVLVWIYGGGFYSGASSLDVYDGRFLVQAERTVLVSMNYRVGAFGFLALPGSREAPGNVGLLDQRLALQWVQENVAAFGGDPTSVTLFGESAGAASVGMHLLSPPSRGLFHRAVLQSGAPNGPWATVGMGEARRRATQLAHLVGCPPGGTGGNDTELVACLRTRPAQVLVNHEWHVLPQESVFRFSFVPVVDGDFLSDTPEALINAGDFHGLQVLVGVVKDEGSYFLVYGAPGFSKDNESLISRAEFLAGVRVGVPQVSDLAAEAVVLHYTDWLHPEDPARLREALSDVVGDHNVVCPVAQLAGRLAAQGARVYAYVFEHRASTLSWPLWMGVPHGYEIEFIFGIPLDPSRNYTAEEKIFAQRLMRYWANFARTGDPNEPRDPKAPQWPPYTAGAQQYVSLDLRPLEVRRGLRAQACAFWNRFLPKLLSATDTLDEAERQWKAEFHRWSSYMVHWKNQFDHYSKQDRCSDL
Source text: National Center for Advancing Translational Sciences [NCATS]
Division of Preclinical Innovation [DPI]
U.S. Environmental Protection Agency [EPA]
National Institutes of Environmental Health Sciences [NIEHS]
National Toxicology Program [NTP]
U.S. Food and Drug Administration [FDA]
Acetylcholinesterase (AChE) is the primary cholinesterase in the body that hydrolyzes a key neurotransmitter, acetylcholine. Inhibition of AChE activity can lead to neurotoxicity. Known inhibitors of AChE include organophosphorous pesticides (OP), chemical warfare agents, drugs, and various phytochemicals.
A homogenous cell-based assay using Amplitetrade mark Fluorimetric Acetylcholinesterase Assay Kit *Green Fluorescence* (AAT Bioquest, Sunnyvale, CA) was used to evaluate the chemicals in the Tox21 10K library that inhibit AChE activity. The assay uses Thiolite Green to quantify the thiocholine produced from the hydrolysis of acetylthiocholine by AChE from the SH-SY5Y cells. AChE can hydrolyze acetylthiocholine to create thiocholine. Thiolite Green is fluorescent when reacting with thiocholine. It has spectral properties similar to those of fluorescein. The fluorescence intensity of Thiolite Green is used to measure AChE activity. Its signal can be easily read by a fluorescence microplate reader at Ex/Em = 490/520 nm.
Tox21 Assay Protocol Summary:
For cell-based AChE assay, 2,000 SH-SY5Y cells in 4 uL/well were dispensed into black, clear-bottom 1536-well plates using a Multidrop Combi (Thermo Scientific) dispenser. The assay plates were incubated overnight at 37 C to allow cells to attach to the wells, followed by the transfer of 23 nL compound or DMSO (vehicle control) by a Pintool station (Wako Automation, CA). The plates were incubated for 30 min at 37 C and 5% CO2, followed by the addition of 4 uL of detection cocktail solution (ThioliteGreen, acetylthiocholine) into each well using Flying Reagent Dispenser (Beckman Coulter, CA) and then following 40 min incubation at room temperature. Fluorescent intensity (Ex/Em = 490/520 nm) was measured using an Envision plate reader (PerkinElmer, MA).
% is set by controls: 0 for no effect and ±100 for the full control effect; potency is the fitted concentration of half-maximal effect.

First: C=CC(=O)OCCCCO
Second: C=CC(=O)OCC(C)C
The “activity change, negative = inhibition” value of the first is higher: 1.03% for the first, -15.5% for the second.

First: O=C(Nc1ccccc1)Nc1cnns1
Second: CC(C)(OO)c1ccccc1
The “activity change, negative = inhibition” value of the first is higher: 0.117% for the first, -1.87% for the second.

Compared with `CC(Cl)Cl`, `NC(=O)C(Cl)(Cl)Cl` is higher in “activity change, negative = inhibition” value: -0.0422% for the first, 6.65% for the second.

First: O=C(C(Cl)(Cl)Cl)C(Cl)(Cl)Cl
Second: C=CC(=O)OC(C)(C)C
The “activity change, negative = inhibition” value of the first is lower: -0.0896% for the first, 7.9% for the second.

Going from `N#Cc1ccc(Cl)cc1` to `CC(C)(C)C(O)C(Oc1ccc(Cl)cc1)n1cncn1` (stereo not given), the “activity change, negative = inhibition” value falls from 5.11% to 0.451%.

Compared with `O=Cc1ccc(Cl)cc1Cl`, `CCCC(Cn1cncn1)c1ccc(Cl)cc1Cl` (stereo not given) is lower in “activity change, negative = inhibition” value: 3.19% for the first, -9.33% for the second.

Compared with `CCCCC(CC)COP(=O)(Oc1ccccc1)Oc1ccccc1` (stereo not given), `CC1(C)[C@H](C=C(Cl)Cl)[C@@H]1C(=O)O[C@@H](C#N)c1cccc(Oc2ccccc2)c1` is higher in “activity change, negative = inhibition” value: -23.5% for the first, 0.702% for the second.

Going from `O=[N+]([O-])c1ccc(F)c([N+](=O)[O-])c1` to `O=C1C(Cl)C(CCl)CN1c1cccc(C(F)(F)F)c1` (stereo not given), the “activity change, negative = inhibition” value falls from 0.738% to -6.53%.

Going from `CCOC(=O)CBr` to `COC(=O)C(Br)CBr` (stereo not given), the “activity change, negative = inhibition” value rises from -0.439% to 7.86%.

First: Oc1ccc(Cl)c(Cl)c1Cl
Second: CCOc1nc(F)cc2nc(S(=O)(=O)Nc3c(Cl)cccc3Cl)nn12
The “activity change, negative = inhibition” value of the first is higher: 0.447% for the first, -0.997% for the second.

First: CCCCNP(N)(N)=S
Second: CCCCN(N=O)C(=N)N[N+](=O)[O-]
The “activity change, negative = inhibition” value of the first is lower: 0.0991% for the first, 3.3% for the second.

First: Cn1sc(Cl)cc1=O
Second: Cn1cc[n+](C)c1 (tested in a mixture with another compound)
The “activity change, negative = inhibition” value of the first is higher: 10.4% for the first, -2.67% for the second.

Compared with `O=S1(=O)OC(c2cc(Br)c(O)c(Br)c2)(c2cc(Br)c(O)c(Br)c2)c2ccccc21`, `COC(=O)C(C)N(C(=O)Cc1ccccc1)c1c(C)cccc1C` (stereo not given) is lower in “activity change, negative = inhibition” value: -8.37% for the first, -18% for the second.

First: CCCCCCCCOC(=O)c1ccc(C(=O)OCCCCCCCC)c(C(=O)OCCCCCCCC)c1
Second: O=C(OC1CCCCC1)c1ccccc1C(=O)OC1CCCCC1
The “activity change, negative = inhibition” value of the first is higher: 3.65% for the first, -4.71% for the second.

First: CCBr
Second: ClCCCCBr
The “activity change, negative = inhibition” value of the first is higher: 10.4% for the first, -0.23% for the second.

Going from `CCOC(=O)COc1cc(-c2nn(C)c(OC(F)F)c2Cl)c(F)cc1Cl` to `O=C(O)C(F)(F)C(F)(F)C(F)(F)C(F)(F)C(F)(F)C(F)(F)C(F)(F)C(F)(F)C(F)(F)F`, the “activity change, negative = inhibition” value rises from -1.61% to 0.964%.

`S=C=NCc1ccccc1` was tested, and the “activity change, negative = inhibition” value was 3.46%.

Compound `CO[C@@H]1[C@H](OC(=O)NC(=O)CCl)CC[C@]2(CO2)[C@H]1[C@@]1(C)O[C@@H]1CC=C(C)C` has an activity change, negative = inhibition of -0.397% [at 23.8 µM].

Compared with `CC(=O)[C@H]1CC[C@H]2[C@@H]3CC[C@H]4C[C@](C)(O)CC[C@]4(C)[C@H]3CC[C@]12C`, `C[C@]12CC[C@H]3[C@@H](CCC4=CC(=O)CC[C@@H]43)[C@@H]1CC[C@@H]2OC(=O)CCC1CCCCC1` is lower in “activity change, negative = inhibition” value: 1.63% [at 53.7 µM] for the first, -12.4% [at 53.7 µM] for the second.

First: O=C(NC(=O)c1c(F)cccc1F)Nc1ccc(OC(F)(F)C(F)OC(F)(F)F)c(Cl)c1 (stereo not given)
Second: CC[C@H]1C[C@H]2[C@@H]3CCC4=CC(=O)CC[C@@H]4[C@H]3CC[C@]2(C)[C@H]1O
The “activity change, negative = inhibition” value of the first is lower: -0.0511% [at 53.7 µM] for the first, 1.7% [at 53.7 µM] for the second.

For `CCO[C@H]1O[C@@H]2OC3(C)CC[C@H]4[C@H](C)CC[C@@H]([C@H]1C)[C@@]24OO3`, the “activity change, negative = inhibition” value was -0.946% [at 53.7 µM].

For `COP(=O)(OC)O/C(=C/Cl)c1cc(Cl)c(Cl)cc1Cl`, the Potency was 37.6 µM (active).

— PubChem BioAssay (Tox21)
